Experiments:
[1] = tested on: Epidermal growth factor receptor (Homo sapiens), P00533 [T790M]; conditions: at 1 µM
[2] = tested on: Epidermal growth factor receptor (Homo sapiens), P00533 [L858R,T790M]; conditions: at 0.1 µM
[3] = tested on: Epidermal growth factor receptor (Homo sapiens), P00533 [L858R,T790M]; conditions: at 1 µM
[4] = target: Ephrin type-A receptor 2 (Homo sapiens) (UniProt P29317); conditions: at 0.1 µM
[5] = target: Ephrin type-A receptor 2 (Homo sapiens) (UniProt P29317); conditions: at 1 µM
[6] = target: T1, Ephrin type-A receptor 3 (Homo sapiens) (UniProt P29320); conditions: at 0.1 µM
T1 sequence (whole entry): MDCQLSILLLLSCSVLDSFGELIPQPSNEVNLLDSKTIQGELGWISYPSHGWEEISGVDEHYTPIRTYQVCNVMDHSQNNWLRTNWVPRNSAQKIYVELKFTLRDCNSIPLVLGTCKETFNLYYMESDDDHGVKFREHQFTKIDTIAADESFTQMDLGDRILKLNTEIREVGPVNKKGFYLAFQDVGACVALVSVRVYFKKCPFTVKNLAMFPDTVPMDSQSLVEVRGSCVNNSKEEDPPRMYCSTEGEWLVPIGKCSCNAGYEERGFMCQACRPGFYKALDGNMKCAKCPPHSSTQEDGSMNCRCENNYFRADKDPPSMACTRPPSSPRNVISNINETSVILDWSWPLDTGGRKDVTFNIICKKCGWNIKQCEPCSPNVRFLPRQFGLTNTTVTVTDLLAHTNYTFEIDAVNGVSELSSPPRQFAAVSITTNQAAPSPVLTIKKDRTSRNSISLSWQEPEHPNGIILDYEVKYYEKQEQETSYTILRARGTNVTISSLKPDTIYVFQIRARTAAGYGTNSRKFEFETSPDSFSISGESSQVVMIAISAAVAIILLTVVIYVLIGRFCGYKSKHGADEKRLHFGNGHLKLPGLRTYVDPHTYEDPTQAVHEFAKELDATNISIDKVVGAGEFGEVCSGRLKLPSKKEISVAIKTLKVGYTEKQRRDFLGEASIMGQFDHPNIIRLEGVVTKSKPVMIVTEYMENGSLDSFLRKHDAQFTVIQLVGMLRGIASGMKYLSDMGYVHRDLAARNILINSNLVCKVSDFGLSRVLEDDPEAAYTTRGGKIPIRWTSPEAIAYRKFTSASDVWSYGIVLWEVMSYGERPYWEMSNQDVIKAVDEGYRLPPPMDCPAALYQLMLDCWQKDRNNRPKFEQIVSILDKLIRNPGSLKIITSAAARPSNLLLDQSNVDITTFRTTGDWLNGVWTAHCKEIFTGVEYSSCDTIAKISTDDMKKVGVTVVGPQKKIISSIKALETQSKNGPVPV

[7] = target: T1, Ephrin type-A receptor 3 (Homo sapiens); conditions: at 1 µM
[8] = target: Ephrin type-A receptor 4 (Homo sapiens) (UniProt P54764); conditions: at 0.1 µM
[9] = target: Ephrin type-A receptor 4 (Homo sapiens) (UniProt P54764); conditions: at 1 µM
[10] = target: T2, Ephrin type-B receptor 2 (Homo sapiens) (UniProt P29323); conditions: at 0.1 µM
T2 sequence (whole entry): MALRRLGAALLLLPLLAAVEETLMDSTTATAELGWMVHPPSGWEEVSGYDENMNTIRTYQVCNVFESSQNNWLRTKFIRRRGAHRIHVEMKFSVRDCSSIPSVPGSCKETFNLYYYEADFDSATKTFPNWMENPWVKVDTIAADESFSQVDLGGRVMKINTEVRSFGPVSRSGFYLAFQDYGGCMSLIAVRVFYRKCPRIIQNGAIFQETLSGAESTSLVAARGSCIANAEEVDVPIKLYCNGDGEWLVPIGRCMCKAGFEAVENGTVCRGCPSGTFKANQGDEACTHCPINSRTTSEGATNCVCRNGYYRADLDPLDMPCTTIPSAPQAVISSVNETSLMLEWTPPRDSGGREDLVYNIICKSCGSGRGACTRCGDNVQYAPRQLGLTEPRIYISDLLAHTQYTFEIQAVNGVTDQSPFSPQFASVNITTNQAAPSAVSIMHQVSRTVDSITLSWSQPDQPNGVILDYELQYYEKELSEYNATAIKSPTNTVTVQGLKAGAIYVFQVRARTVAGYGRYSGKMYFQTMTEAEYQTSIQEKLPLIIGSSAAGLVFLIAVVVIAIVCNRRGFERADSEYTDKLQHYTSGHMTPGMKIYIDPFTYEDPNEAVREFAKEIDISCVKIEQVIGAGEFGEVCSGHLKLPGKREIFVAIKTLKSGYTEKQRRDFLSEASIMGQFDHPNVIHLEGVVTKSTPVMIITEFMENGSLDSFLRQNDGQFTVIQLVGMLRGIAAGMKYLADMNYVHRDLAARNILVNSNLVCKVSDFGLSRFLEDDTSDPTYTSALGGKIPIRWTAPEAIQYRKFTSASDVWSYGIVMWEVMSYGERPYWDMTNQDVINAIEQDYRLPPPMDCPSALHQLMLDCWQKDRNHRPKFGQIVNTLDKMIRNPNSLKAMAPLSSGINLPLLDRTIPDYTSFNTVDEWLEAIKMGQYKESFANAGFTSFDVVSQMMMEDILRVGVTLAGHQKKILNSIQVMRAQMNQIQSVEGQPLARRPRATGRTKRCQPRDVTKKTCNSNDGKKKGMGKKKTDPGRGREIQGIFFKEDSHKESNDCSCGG

[11] = target: T2, Ephrin type-B receptor 2 (Homo sapiens); conditions: at 1 µM
[12] = target: T3, Ephrin type-B receptor 3 (Homo sapiens) (UniProt P54753); conditions: at 0.1 µM
T3 sequence (whole entry): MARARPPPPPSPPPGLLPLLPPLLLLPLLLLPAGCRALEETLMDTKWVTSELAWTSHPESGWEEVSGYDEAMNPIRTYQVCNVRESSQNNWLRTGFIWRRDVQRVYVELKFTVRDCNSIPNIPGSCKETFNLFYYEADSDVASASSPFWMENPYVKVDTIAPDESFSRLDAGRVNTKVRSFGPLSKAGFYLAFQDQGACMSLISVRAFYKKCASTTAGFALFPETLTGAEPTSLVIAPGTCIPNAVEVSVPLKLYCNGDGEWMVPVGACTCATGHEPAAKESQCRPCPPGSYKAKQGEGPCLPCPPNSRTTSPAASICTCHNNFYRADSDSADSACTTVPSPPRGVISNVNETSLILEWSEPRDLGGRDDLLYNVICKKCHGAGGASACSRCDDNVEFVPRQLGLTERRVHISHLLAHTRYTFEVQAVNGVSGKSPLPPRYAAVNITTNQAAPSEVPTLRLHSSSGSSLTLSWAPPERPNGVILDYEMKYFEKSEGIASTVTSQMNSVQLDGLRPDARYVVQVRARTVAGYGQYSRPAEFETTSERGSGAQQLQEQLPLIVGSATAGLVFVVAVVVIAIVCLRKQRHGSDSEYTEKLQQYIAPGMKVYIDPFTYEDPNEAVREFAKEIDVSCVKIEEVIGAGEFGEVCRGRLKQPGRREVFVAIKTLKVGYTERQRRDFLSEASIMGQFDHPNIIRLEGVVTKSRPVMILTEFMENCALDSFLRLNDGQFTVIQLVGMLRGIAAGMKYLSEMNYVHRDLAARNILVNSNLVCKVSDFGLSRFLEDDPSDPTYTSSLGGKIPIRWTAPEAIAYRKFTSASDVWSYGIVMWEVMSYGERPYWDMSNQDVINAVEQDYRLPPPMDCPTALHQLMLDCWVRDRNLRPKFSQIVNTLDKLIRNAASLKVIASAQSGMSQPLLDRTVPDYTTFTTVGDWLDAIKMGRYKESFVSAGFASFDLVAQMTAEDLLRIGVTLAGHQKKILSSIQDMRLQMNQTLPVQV

[13] = target: T3, Ephrin type-B receptor 3 (Homo sapiens); conditions: at 1 µM
[14] = target: T4, Ephrin type-B receptor 4 (Homo sapiens) (UniProt P54760); conditions: at 0.1 µM
T4 sequence (whole entry): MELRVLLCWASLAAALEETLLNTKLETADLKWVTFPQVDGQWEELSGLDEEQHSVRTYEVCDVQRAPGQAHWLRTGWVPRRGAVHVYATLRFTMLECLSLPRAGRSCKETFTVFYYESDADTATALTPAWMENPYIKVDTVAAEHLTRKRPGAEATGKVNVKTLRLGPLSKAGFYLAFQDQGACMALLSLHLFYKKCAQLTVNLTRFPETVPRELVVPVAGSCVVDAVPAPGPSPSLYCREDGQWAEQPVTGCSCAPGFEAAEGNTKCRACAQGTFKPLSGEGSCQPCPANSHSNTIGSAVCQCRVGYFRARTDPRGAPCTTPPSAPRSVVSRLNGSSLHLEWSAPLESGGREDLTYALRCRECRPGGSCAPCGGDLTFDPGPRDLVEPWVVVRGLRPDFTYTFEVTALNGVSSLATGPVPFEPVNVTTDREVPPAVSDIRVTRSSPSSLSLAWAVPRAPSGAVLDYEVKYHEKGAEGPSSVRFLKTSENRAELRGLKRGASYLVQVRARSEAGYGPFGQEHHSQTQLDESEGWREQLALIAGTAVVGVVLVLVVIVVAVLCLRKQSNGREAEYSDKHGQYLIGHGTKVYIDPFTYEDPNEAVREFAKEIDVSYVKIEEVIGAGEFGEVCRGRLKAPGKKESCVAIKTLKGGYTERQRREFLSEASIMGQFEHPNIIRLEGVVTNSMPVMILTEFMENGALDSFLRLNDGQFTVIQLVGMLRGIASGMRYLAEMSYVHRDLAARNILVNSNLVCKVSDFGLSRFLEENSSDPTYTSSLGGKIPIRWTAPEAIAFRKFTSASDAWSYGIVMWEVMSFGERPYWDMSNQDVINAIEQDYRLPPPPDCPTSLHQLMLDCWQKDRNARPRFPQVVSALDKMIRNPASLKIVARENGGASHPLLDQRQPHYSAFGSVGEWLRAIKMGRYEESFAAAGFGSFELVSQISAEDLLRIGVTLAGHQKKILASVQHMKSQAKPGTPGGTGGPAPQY

[15] = target: T4, Ephrin type-B receptor 4 (Homo sapiens); conditions: at 1 µM
[16] = target: Receptor tyrosine-protein kinase erbB-2 (Homo sapiens) (UniProt P04626); conditions: at 0.1 µM
[17] = target: Receptor tyrosine-protein kinase erbB-2 (Homo sapiens) (UniProt P04626); conditions: at 1 µM
[18] = target: Receptor tyrosine-protein kinase erbB-4 (Homo sapiens) (UniProt Q15303); conditions: at 0.1 µM
[19] = target: Receptor tyrosine-protein kinase erbB-4 (Homo sapiens) (UniProt Q15303); conditions: at 1 µM
[20] = target: Tyrosine-protein kinase Fer (Homo sapiens) (UniProt P16591); conditions: at 0.1 µM;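 further: reported figures are averaged percent inhibition of FER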

Chain of Receptor tyrosine-protein kinase erbB-4 (Homo sapiens) (Q15303 whole entry): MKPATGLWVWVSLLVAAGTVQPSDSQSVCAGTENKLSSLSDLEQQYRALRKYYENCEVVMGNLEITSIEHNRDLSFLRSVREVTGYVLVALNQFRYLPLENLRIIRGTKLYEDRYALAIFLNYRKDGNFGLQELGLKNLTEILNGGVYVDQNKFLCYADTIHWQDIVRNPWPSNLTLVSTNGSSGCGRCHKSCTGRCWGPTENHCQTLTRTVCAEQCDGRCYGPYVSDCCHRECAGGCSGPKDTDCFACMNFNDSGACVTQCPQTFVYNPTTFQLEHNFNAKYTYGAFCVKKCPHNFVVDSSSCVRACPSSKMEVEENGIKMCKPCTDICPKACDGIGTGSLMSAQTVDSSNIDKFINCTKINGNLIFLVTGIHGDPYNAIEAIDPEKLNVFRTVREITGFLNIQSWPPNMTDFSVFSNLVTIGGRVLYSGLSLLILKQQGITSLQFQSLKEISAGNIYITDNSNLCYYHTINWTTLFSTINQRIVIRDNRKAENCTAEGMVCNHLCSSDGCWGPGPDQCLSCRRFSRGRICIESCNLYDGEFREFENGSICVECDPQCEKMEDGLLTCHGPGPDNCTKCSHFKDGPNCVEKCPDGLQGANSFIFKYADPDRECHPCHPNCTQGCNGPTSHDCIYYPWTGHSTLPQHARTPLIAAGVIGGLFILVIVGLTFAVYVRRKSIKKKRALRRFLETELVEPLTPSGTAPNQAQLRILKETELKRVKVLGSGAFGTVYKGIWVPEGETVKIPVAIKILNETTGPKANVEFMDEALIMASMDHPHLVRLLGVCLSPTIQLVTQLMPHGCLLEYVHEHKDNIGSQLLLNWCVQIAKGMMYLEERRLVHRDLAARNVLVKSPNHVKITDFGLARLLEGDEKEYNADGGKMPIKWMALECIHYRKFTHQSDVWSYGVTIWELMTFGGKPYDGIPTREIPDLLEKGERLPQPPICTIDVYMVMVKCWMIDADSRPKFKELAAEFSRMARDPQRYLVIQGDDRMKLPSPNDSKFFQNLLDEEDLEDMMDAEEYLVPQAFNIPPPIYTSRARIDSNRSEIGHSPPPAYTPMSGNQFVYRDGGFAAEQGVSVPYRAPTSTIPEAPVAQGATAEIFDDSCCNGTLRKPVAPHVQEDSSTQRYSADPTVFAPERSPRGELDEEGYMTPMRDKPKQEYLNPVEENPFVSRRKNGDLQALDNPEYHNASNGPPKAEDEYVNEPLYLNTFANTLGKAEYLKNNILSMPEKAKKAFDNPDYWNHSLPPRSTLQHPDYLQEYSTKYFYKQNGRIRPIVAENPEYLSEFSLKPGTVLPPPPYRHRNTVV
Chain of Epidermal growth factor receptor (Homo sapiens), P00533 [L858R,T790M] (P00533 whole entry T790M/L858R, looked up): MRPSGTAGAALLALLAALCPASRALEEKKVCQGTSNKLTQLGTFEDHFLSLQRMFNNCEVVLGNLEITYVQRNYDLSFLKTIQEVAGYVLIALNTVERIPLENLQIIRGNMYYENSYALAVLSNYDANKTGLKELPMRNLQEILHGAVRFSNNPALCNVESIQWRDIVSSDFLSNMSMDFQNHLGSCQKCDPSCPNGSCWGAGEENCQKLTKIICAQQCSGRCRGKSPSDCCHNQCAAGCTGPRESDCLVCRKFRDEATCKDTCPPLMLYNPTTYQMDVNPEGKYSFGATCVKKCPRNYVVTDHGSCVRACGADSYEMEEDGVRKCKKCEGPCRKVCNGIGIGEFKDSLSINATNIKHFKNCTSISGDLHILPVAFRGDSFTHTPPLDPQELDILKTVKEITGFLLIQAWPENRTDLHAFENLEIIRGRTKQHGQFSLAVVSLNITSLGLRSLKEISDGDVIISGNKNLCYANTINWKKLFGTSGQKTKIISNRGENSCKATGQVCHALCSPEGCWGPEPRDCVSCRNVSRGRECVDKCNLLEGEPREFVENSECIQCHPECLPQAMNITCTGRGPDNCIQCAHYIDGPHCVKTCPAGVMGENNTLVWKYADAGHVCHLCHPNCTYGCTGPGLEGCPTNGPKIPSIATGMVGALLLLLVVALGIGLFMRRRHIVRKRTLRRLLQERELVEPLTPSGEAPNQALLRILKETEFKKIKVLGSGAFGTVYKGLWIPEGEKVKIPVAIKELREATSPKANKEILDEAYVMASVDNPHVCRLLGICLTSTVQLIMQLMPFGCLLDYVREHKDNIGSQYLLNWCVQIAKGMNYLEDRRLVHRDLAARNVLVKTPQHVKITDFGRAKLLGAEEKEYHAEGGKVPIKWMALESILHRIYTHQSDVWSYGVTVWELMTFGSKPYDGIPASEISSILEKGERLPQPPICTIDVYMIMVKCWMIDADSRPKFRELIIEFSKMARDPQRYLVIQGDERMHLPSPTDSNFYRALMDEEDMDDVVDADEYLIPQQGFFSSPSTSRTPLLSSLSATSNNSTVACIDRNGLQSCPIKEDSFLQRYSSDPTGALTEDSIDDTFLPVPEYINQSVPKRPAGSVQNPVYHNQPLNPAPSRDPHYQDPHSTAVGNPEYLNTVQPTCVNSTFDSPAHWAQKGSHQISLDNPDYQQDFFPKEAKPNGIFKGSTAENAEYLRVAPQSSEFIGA
Chain of Receptor tyrosine-protein kinase erbB-2 (Homo sapiens) (P04626 whole entry): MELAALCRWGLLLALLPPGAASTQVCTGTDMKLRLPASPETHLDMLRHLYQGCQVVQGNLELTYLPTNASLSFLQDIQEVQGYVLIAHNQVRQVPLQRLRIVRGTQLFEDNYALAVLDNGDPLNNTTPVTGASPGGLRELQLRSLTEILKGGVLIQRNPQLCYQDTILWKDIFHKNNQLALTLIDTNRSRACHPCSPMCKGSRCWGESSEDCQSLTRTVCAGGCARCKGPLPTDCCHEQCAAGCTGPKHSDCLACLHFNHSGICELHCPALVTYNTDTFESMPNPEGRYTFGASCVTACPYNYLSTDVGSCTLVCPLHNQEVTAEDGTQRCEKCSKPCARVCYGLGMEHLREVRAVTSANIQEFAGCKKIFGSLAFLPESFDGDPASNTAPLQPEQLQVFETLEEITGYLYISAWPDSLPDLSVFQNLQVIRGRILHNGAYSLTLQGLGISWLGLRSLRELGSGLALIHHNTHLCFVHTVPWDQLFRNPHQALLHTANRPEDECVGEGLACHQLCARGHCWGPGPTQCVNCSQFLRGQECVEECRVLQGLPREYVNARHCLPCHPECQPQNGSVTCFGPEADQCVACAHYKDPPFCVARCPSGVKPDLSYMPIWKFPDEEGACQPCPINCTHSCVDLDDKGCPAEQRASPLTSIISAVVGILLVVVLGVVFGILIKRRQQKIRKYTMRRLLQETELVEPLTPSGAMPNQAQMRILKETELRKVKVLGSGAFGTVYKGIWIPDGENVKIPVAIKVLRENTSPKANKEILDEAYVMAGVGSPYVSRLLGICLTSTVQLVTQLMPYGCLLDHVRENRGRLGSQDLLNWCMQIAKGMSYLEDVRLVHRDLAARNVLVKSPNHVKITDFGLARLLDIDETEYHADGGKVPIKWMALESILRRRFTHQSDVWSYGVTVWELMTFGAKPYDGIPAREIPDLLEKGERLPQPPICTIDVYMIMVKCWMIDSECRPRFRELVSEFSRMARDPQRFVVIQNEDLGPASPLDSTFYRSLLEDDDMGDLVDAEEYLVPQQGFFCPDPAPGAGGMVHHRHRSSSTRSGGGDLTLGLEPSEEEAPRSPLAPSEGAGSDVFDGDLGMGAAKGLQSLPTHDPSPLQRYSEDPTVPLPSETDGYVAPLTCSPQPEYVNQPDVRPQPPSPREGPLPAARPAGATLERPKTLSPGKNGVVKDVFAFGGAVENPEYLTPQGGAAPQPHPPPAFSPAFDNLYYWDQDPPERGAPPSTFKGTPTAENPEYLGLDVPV
Chain of Epidermal growth factor receptor (Homo sapiens), P00533 [T790M] (P00533 whole entry T790M): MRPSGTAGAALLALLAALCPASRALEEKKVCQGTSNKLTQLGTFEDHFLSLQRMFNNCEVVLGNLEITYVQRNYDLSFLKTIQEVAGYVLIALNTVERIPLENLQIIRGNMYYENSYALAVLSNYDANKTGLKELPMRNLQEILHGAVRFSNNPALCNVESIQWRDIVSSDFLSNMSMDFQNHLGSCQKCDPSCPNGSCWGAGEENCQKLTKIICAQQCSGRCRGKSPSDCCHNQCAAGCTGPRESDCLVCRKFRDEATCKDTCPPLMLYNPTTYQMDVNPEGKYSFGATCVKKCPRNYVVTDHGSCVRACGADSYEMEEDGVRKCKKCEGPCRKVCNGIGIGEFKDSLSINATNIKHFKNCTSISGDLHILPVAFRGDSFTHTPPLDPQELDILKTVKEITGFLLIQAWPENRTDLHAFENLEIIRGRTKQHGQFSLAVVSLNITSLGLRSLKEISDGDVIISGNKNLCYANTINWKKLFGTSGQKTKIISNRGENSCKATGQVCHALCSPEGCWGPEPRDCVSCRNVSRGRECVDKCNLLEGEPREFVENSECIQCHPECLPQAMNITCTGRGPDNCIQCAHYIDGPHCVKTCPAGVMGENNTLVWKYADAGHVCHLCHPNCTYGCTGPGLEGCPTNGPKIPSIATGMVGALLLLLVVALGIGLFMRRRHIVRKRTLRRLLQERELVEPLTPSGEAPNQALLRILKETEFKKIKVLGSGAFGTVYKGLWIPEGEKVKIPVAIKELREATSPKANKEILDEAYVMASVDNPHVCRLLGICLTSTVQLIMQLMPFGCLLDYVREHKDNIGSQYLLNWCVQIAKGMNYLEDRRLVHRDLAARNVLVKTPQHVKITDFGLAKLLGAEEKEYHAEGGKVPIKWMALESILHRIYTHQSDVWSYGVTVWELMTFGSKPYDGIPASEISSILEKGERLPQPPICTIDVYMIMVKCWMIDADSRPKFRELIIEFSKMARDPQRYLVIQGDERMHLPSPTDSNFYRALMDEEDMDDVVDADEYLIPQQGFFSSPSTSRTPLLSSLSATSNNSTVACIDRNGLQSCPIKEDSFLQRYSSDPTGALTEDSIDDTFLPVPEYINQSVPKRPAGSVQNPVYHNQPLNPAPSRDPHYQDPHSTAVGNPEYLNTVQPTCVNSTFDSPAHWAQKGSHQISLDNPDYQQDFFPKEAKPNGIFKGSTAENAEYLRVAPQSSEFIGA

SMILES | inhibition [1] | inhibition [2] | inhibition [3] | inhibition [4] | inhibition [5] | inhibition [6] | inhibition [7] | inhibition [8] | inhibition [9] | inhibition [10] | inhibition [11] | inhibition [12] | inhibition [13] | inhibition [14] | inhibition [15] | inhibition [16] | inhibition [17] | inhibition [18] | inhibition [19] | inhibition [20]
NS(=O)(=O)c1cccc(N/C=C2\C(=O)Nc3ccccc32)c1 | 1.35% | 2.94% | 5.43% | 0.86% | 1.68% | 3.01% | 3.78% | 7.61% | 3.9% | 9.06% | 10.8% | 5.46% | 2.58% | 4.23% | 3.73% | 1.3% | -0.02% | 13.3% | 14.6% | 3.91%
CN(c1ccc(NC(=O)NCCN2CCOCC2)cc1)c1ccnc(Nc2ccc(CS(C)(=O)=O)cc2)n1 | 4.33% | 0.85% | 2.57% | 2.23% | 2.79% | 4.27% | 5.54% | 8.57% | 19.6% | 6.47% | 17.1% | 3.86% | 4.14% | 2.27% | 3.53% | 1.62% | 4.12% | 6.8% | 4.94% | 3.77%
c1cnn2ncc(-c3ccnc(NCCCN4CCOCC4)n3)c2c1 | 1.66% | -1.49% | 0.81% | -0.74% | -1.53% | 2.9% | 6.16% | 10% | 5.87% | 6.81% | 9.04% | 6.96% | 3.37% | 1.21% | 1.07% | 1.75% | -0.02% | 8.02% | 8.49% | 0.82%
NS(=O)(=O)c1ccc(N/N=C2\C(=O)Nc3ccc(C(=O)NCc4ccncc4)cc32)cc1 | 5.2% | 0.1% | 2.72% | 1.72% | 1.75% | 4.4% | 3.58% | 8.7% | 15% | 4.03% | 11.1% | 3.93% | 2.6% | 1.83% | 4.17% | 2.22% | 6.09% | 6.54% | 7.07% | 2.36%
COc1cccc(-n2ncc3c(N/N=C/c4ccc(C(=O)NCCN(C)C)cc4)ncnc32)c1 | 4.06% | 4.3% | 25.9% | 1.33% | 5.44% | 3.11% | 6.35% | 2.76% | 15.9% | 14.1% | 46.4% | 5.98% | 7.32% | 6.37% | 30.5% | 0.77% | 10.5% | 23.2% | 49.9% | 3.03%
CS(=O)(=O)CCNCc1ccc(-c2ccc3ncnc(Nc4ccc(OCc5ccccc5)cc4)c3c2)o1 | 12.4% | 0.12% | 4.35% | 1.77% | 1.18% | 5.21% | 5.62% | 9.98% | 11.5% | 6.07% | 7.66% | 5.28% | 5.08% | 3.4% | 3% | 15.1% | 73% | 84.6% | 96.6% | 1.45%

From ChEMBL document CHEMBL1961873, “Compounds: GSK PKIS; Assays: Nanosyn kinase panel” (2012)
